Results taken from PubChem BioAssay (NCI).
The panel holds about 79,000 compounds, 15% with a hit somewhere; the sample as a whole holds those more often. Values without a mark were called inactive. Activity calls are given as the source filed them. Rule as the data show it: active = growth inhibition above about 70%; inactive = the rest.

What was measured:
[1] = NCI Yeast Anticancer Drug Screen. Data for the rad50 strain (AID 155);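 also: 0% = growth of vehicle-only cultures of the same strain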; details: S. cerevisiae rad50 strain growth inhibition, active compounds read high
Method in brief: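 Compounds were tested on a yeast strain with an engineered DNA damage repair alteration; the reported value is growth inhibition normalised to vehicle treatment.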

[2] = NCI Yeast Anticancer Drug Screen. Data for the mec2-1 strain (AID 157); details: S. cerevisiae mec2-1 strain, active compounds read high
Method in brief: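 Vehicle-treated cultures served as reference for growth inhibition of compound-exposed mec2-1 yeast.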

[3] = NCI Yeast Anticancer Drug Screen. Data for the sgs1 mgt1 strain (AID 161);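 also: 0% = growth of cultures given vehicle only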; details: S. cerevisiae sgs1 mgt1 strain, active compounds read high
Method in brief: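 Read-out: growth inhibition vs vehicle controls. Cells: mutant yeast strain deficient in DNA damage repair.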

[4] = NCI Yeast Anticancer Drug Screen. Data for the cln2 rad14 strain (AID 165);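 also: 0% = growth equal to vehicle treated cultures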; details: S. cerevisiae cln2 rad14 strain, active compounds read high
Method in brief: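 Each compound was tested on cln2 rad14 yeast. Inhibition of growth was calculated against vehicle-exposed controls.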

[5] = NCI Yeast Anticancer Drug Screen. Data for the bub3 strain (AID 167); details: S. cerevisiae bub3 mutant strain, active compounds read high
Method in brief: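 Growth of a checkpoint-deficient yeast mutant is measured after compound exposure. Values represent inhibition relative to vehicle.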

[6] = NCI Yeast Anticancer Drug Screen. Data for the mlh1 rad18 strain (AID 175); details: S. cerevisiae mlh1 rad18 strain growth inhibition, active compounds read high
Method in brief: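 Vehicle-treated cultures served as the reference for growth inhibition in a yeast strain carrying DNA damage repair alterations exposed to each compound.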

[7] = at 5.0 µM (retest, dose inferred, filed as 0.5)
[8] = at 50.0 µM (retest, dose inferred, filed as 5.0)

| SMILES | growth inhibition [1, 7] [%] | growth inhibition [1, 8] | growth inhibition ([1]; at 50.0 µM) | growth inhibition [2, 7] [%] | growth inhibition [2, 8] | growth inhibition ([2]; at 50.0 µM) | growth inhibition [3, 7] [%] | growth inhibition [3, 8] | growth inhibition ([3]; at 50.0 µM) | growth inhibition [4, 7] [%] | growth inhibition [4, 8] | growth inhibition ([4]; at 50.0 µM) | growth inhibition [5, 7] [%] | growth inhibition [5, 8] | growth inhibition ([5]; at 50.0 µM) | growth inhibition [6, 7] [%] | growth inhibition [6, 8] | growth inhibition ([6]; at 50.0 µM) |
| --- | --- | --- | --- | --- | --- | --- | --- | --- | --- | --- | --- | --- | --- | --- | --- | --- | --- | --- |
| c1nc2nc(N3CCOCC3)nc(N3CCCCC3)c2[nH]1 | -22 | -14% | -1.35% | -18 | -18% | 3.25% | 2 | 2% | 2.45% | -2 | 0% | 6.7% | -1 | -9% | -43.2% | -19 | 10% | -0.15% |
| CS(=O)(=O)OCCN(CCOS(C)(=O)=O)c1ccc(C=Nc2ccc(-c3csc(-c4ccc(Br)cc4)n3)cc2)cc1 | 33 | 95% (active) | 94% (active) | 43 | 96% (active) | 97.2% (active) | 18 | 90% (active) | 94.2% (active) | 19 | 92% (active) | 81.2% (active) | -4 | 90% (active) | 74.8% (active) | 60 | 96% (active) | 96% (active) |
| COC(=O)c1ccc(NCc2c(O)ccc(O)c2Br)cc1Cl | 21 | 99% (active) | 89.5% (active) | 14 | 99% (active) | 92.2% (active) | 21 | 99% (active) | 89.1% (active) | 25 | 99% (active) | 90.2% (active) | 22 | 99% (active) | 91.8% (active) | 25 | 98% (active) | 91.7% (active) |
| c1c[n+](CCC2CCCCC2)ccn1 | -15 | 6% | 89% (active) | -14 | -23% | 97% (active) | -33 | -21% | 94.3% (active) | -26 | 10% | 73.1% (active) | -6 | 28% | 63.7% | -28 | 3% | 69.5% |
| C/C(=N\NC(=S)NNC(=S)N1CCCc2ccccc21)c1ccccn1 | 3 | 96% (active) | 95.9% (active) | -16 | 96% (active) | 95.7% (active) | 30 | 97% (active) | 96.7% (active) | -23 | 96% (active) | 95.8% (active) | -6 | 97% (active) | 90.7% (active) | 5 | 95% (active) | 95.6% (active) |
| CSc1ccc(/C=C2\CNC/C(=C\c3ccc(SC)cc3)C2=O)cc1 | 12 | 18% | 47.4% | 15 | 19% | 55.2% | 26 | 32% | 69.8% | 23 | 29% | 46.9% | 17 | 23% | 35% | 24 | 33% | 71.6% (active) |
| O=C1C(=O)c2cc(Cl)ccc2-c2ccc(Cl)cc21 | 20 | 90% (active) | 91% (active) | 30 | 95% (active) | 93.9% (active) | 33 | 95% (active) | 94% (active) | -4 | 94% (active) | 88.5% (active) | 56 | 94% (active) | 86.6% (active) | 30 | 95% (active) | 93.5% (active) |
| Cc1cc(Br)ccc1NC(=O)/C=C/C(=O)O | -23 | -36% | 0.1% | -24 | -5% | 4.25% | -17 | -4% | 17.4% | 10 | 22% | 7.15% | -4 | -13% | 20.2% | 0 | -16% | 1.25% |
| O=C(OCC1OC(OCC(OC(=O)c2ccccc2)C(OC(=O)c2ccccc2)C(OC(=O)c2ccccc2)c2cnn(-c3ccccc3)n2)C(OC(=O)c2ccccc2)C(OC(=O)c2ccccc2)C1OC(=O)c1ccccc1)c1ccccc1 (stereo not given) | -6 | -1% | 97.5% (active) | -14 | -21% | 94.8% (active) | -1 | -6% | 98% (active) | 6 | 7% | 98.6% (active) | -12 | 4% | 96.8% (active) | -4 | -10% | 97.7% (active) |
| CCCCN(CCCC)S(=O)(=O)c1ccccc1 | 3 | 27% | 44.7% | -4 | 3% | 32.4% | 1 | 52% | 7.85% | -1 | -9% | -11.4% | 3 | 14% | 65.5% | 2 | 17% | 79% (active) |
